Screening data as filed in PubChem.
Sampled rows, rich in hits. Any-hit rate of the full collection: about 21%.
D3 antag: qHTS of D3 Dopamine Receptor Antagonist: qHTS; AID 652054, 2013; D3R cells, DiscoveRx beta-arrestin luminescence, antagonist mode; stronger effect = lower value; D(3) dopamine receptor (Homo sapiens), P35462; max response, negative = inhibition, %; 360,000 tested, 2.5% active; in the data active = max response below about -50%; inconclusive = no clear call, values can overlap the other calls; note: % is set by controls: 0 for no effect and ±100 for the full control effect
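Cells expressing the human receptor were seeded at 1500 cells/well, incubated overnight at 37 degrees C in 5% CO2, then exposed to library compounds with dopamine controls for 90 minutes at 37 degrees C before luminescent detection.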
TDP1 cell noCPT: qHTS for Inhibitors of human tyrosyl-DNA phosphodiesterase 1 (TDP1): qHTS in cells in absence of CPT; DT40 Tdp1-/- hTDP1 cells, no CPT, ATP luminescence, 48 h; Potency, µM (titrated, usually from 46.2 µM), inactives show at the highest dose activity change, negative = growth inhibition, most hits filed as inhibitors; 420,000 tested, 15% active; note: potency is the fitted concentration of half-maximal effect; % is set by controls: 0 for no effect and ±100 for the full control effect; nearly all actives have a fitted effect of over 55% in size
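Compound effects on proliferation are scored in DT40 Tdp1-/-;hTDP1 cells in the absence of CPT. ATP levels (CellTiter-Glo luminescence) are recorded after a ≥48 hr, 37 °C incubation.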
IL1B secr inh: qHTS for Inhibitors of Inflammasome Signaling: IL-1-beta AlphaLISA Primary Screen; THP-1 LPS/ATP IL-1B secretion, AlphaLISA, 16 h; stronger effect = lower value; 360,000 tested, 4.7% active; activity change, % at 57.5 µM; in the data active = activity change below about -50%; inconclusive = mostly about -30% to -49%; note: % is set by controls: 0 for no effect and ±100 for the full control effect
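THP-1 cells pretreated 1 hr with compounds (up to 57.5 uM final), then stimulated with LPS (250 ng/mL final) plus ATP (1.25 mM final); secreted IL-1B measured by AlphaLISA after 16 hr, decreased signal indicating inhibition.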
ClpP mod: qHTS Assay for Activators of ClpP | ATP-dependent Clp protease proteolytic subunit (Bacillus subtilis (strain 168)), P80244 | purified B. subtilis ClpP, FRET peptide cleavage, 20 min | Potency, µM (top dose mostly 57.5 µM), without a hit: at the top dose activity change, negative = active | 340,000 tested, 1.9% active; active = well fitted falling curve with a large enough effect; inconclusive = small, poorly fitted or top-dose-only effect; inactive = no such curve, though single readings can be large or run the other way; note: potency is the fitted concentration of half-maximal effect; the source files actives as falling curves though it sought activators and does not explain the sign; nearly all actives have a fitted effect of over 65% in size
Target sequence (P80244 whole entry, looked up): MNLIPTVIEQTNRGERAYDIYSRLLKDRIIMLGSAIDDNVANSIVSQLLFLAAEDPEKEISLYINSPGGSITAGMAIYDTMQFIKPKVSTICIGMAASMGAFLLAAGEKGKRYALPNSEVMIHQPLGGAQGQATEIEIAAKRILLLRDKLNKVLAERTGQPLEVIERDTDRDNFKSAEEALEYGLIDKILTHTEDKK
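ClpP 10 microg/mL final, pH 8 Tris/KCl buffer with BSA, glycerol, Tween-20; compound pinned in; FRET-FV substrate; RT 20 min; Ex320/Em430; ΔFRET vs ADEP 5.8 microM, DMSO, no enzyme.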
TDP1 cell CPT: qHTS for Inhibitors of human tyrosyl-DNA phosphodiesterase 1 (TDP1): qHTS in cells in presence of CPT; chicken DT40 Tdp1-/-;hTDP1 cells + 20 nM CPT, ATP luminescence, 48 h; Potency, µM (series often up to 46.2 µM), inactives show top-dose activity change, negative = growth inhibition, usual class: inhibitors; 420,000 tested, 12% active; note: potency is the fitted concentration of half-maximal effect; % is set by controls: 0 for no effect and ±100 for the full control effect; nearly all actives have a fitted effect of over 55% in size
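Cell growth measured by CellTiter-Glo luminescence after a minimum 48 h, 37 C compound exposure with 20 nM CPT in Tdp1-knockout DT40 cells stably expressing hTDP1, seeded 400/well; qHTS titration format.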
DRD3 agonist: qHTS of D3 Dopamine Receptor Agonist: qHTS. AID 652048, 2013. 410,000 tested, 0.58% active. D3R DiscoveRx beta-arrestin cells, luminescence, 90 min. max activation, %. D(3) dopamine receptor (Homo sapiens), P35462; in the data active = max activation above about 30%; note: 0% is about no effect
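Agonist mode: compounds and dopamine controls were applied to plated cells for 90 min at 37 degrees C after an overnight attachment at 1500 cells/well. Luminescent read-out followed 30 - 60 minutes at room temperature with DiscoveRx detection reagent.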
Numbers without * were called inactive; ? = inconclusive; / = no result shown; ! = not confirmed by another sample. Unless noted, calls come from the whole dose curve; as a rule, active = well fitted inhibition curve with a large enough effect; inconclusive = small, poorly fitted or top-dose-only effect; inactive = flat fitted curve, though single readings scatter.

SMILES | D3 antag | TDP1 cell noCPT | IL1B secr inh | ClpP mod | TDP1 cell CPT | DRD3 agonist
O=c1c2ccccc2nc(-c2cccs2)n1-c1ccccc1 | 2 | 23µM* | 9 | 29% | ? | 1
O=C(/C=C/c1ccccc1)c1c(O)n(CCc2ccccc2)c(=O)[nH]c1=O | -25 | 2.6µM* | -23 | -5% | 5.2µM* | -7
c1cc2c(cc1[C@H]1OC[C@@H]3[C@H]1CO[C@H]3c1ccc3c(c1)OCO3)OCO2 | / | -39% | / | / | -45% | /
C=CCN1CC[C@]23c4c5ccc(O)c4O[C@H]2C(=O)CC[C@@]3(O)[C@H]1C5 | 8 | -2% | -15 | 0% | 5% | 20
CC(=O)c1ccc(Oc2ccc(C(=O)c3ccc(C)c(C)c3)cc2[N+](=O)[O-])cc1 | -16 | 2.3µM* | -5 | 1% | 8.2µM* | -1
CCCCCCCCN1C(=O)[C@H](CC(=O)NCCCC)C[C@@]2(C(=O)OCC)CCCC=C12 | 14 | 12µM* | 0 | -2% | 9.2µM* | -7
CC(NCc1ccc(Cl)c(Cl)c1)C(O)c1ccccc1 (stereo unspecified) | -65* | ? | ? | -1% | 16µM* | -37
Cc1cccn2c(=O)cc(COc3cccc(NC(=O)COc4ccc(F)cc4)c3)nc12 | / | 8.2µM* | / | 5% | ? | 6
c1ccc2c(c1)sc1ccccc12 | / | -26% | / | / | ? | 13
COc1ccc(NC(=O)N2C[C@@H]3C[C@@H](C2)c2cccc(=O)n2C3)c(OC)c1 | 5 | -1% | 13 | 1% | 5% | 8
COc1ccc(N2C(=O)NC(=O)/C(=C\c3cn(C)c4ccccc34)C2=O)cc1 | -2 | -26% | 25 | 2% | 1% | 1
COc1cc(C(=O)NC2CC3CCCC(C2)N3CC(=O)Nc2ccccc2)cc(OC)c1OC (stereo unspecified) | 12 | ? | -6 | 2% | ? | -3
COC(=O)c1cn(CCOc2ccccc2)c2ccccc12 | 0 | ? | -15 | -1% | ? | 5
CN1CCN(c2nc3c(c(=O)[nH]2)CCC3)CC1 | 4 | 23% | 23 | 0% | -8% | -5
CCC(c1nnnn1-c1ccc(OC)cc1)N1CCC(n2c(=O)[nH]c3ccccc32)CC1 (stereo unspecified) | 0 | ? | -22 | -1% | ? | 22
Fc1ccc(CCNCc2cccc(Cl)c2)cc1 | -56* | ? | ? | 0% | ? | -29
O=C(Nc1ccc2ccccc2c1)N1C[C@H]2C[C@@H](C1)c1cccc(=O)n1C2 | -24 | 23% | 0 | -24% | -8% | -6
COc1ccc(C(c2nnnn2-c2ccc(OC)cc2)N2CCC3(CC2)C(=O)NCN3c2ccccc2)cc1 (stereo unspecified) | -1 | ? | ? | -1% | ? | 3
CCOc1ccc2c3c1O[C@H]1[C@@H](O)C=C[C@H]4[C@@H](C2)N(C)CC[C@@]341 | / | ? | / | / | -22% | 2
CC(O)(CS(=O)(=O)c1ccc(F)cc1)C(=O)Nc1ccc(C#N)c(C(F)(F)F)c1 (stereo unspecified) | / | 11µM* | / | / | 15µM* | 8
CCOC(=O)c1ccc(NC(=O)CSc2ccc(-c3cccnc3)nn2)cc1 | -19 | ? | -8 | / | ? | -9
